# Assay results published in the supplement of paper PMC12636033.
# ± gives the standard deviation of the averaged measurements. The full ranking holds about 33,000 sequences; the median of “E-score (rank enrichment, -0.5 to 0.5)” is about -0.0075, and the highest 2% start at about 0.23. The sample as a whole holds a higher share of the highest values than the screen did.
# Test system: WT Max(13-93) synthetic (M65Nle)
# Test: PBM 8-mer E-score (E-score (rank enrichment, -0.5 to 0.5)); higher = stronger preferential binding
# Protocol: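 Protein binding microarray (universal PBM chip covering all 10-mers in fixed probe flanks) with chemically synthesized human Max(13-93) bHLH-LZ analogs (not full-length Max) bearing noncanonical residues (hArg, Tha, Aib, Nle at 65) and aromatic Cys staples. Read-out per 8-mer (and its reverse complement): E-score (rank-based enrichment, -0.5 to 0.5) and Z-score of median probe intensity.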
row,Sequence,PBM 8-mer E-score
1,AGGATGTG,-0.105 ± 0.014
2,AACATGCG,0.221 ± 0.0062
3,CTGTTGCA,0.0892 ± 0.013
4,ATCATGTA,0.169 ± 0.004
5,ACAACACG,0.261 ± 0.034
6,GTGAACAA,0.114 ± 0.0024
7,CATTATCA,0.242 ± 0.09
8,CTGTGGAC,0.0601 ± 0.14
9,ACCATTCC,0.00607 ± 0.099
10,CCATGCAA,0.127 ± 0.083
11,GTGCATGA,0.265 ± 0.012
12,CAAAATGA,0.287 ± 0.014
13,AGTGGAGG,0.0658 ± 0.0029
14,AGGACGAT,0.0538 ± 0.14
15,AATATAAT,0.156 ± 0.023
16,CGAGAACC,-0.00648 ± 0.079
17,AAATGTGA,0.026 ± 0.14
18,CCATGCGA,0.087 ± 0.11
19,GCTTTTAA,-0.0112 ± 0.043
20,CTAGGTAA,-0.0715 ± 0.093
21,CTGTAACA,0.044 ± 0.048
22,AAAATTTG,0.027 ± 0.066
23,ATTGAAAC,0.117 ± 0.092
24,AAACCCTA,0.253 ± 0.042

row,Sequence,PBM 8-mer E-score
1,GCACAGGC,-0.146 ± 0.038
2,GGTAAACA,0.0182 ± 0.025
3,GCCCGCCC,0.0723 ± 0.054
4,AGACTTAC,0.0412 ± 0.036
5,ATCACGCA,0.0746 ± 0.08
6,CAAACAGC,0.244 ± 0.0038
7,CCCACGCG,0.31 ± 0.011
8,CATGCAGG,0.0755 ± 0.026
9,GTTAGAGA,-0.0703 ± 0.011
10,AATGCACT,0.143 ± 0.027
11,GATAACAA,0.0563 ± 0.033
12,ACGCACAT,0.267 ± 0.02
13,ACGTGGCT,0.286 ± 0.018
14,CCGTGTAA,-0.00838 ± 0.1
15,AAACATAT,0.144 ± 0.0056
16,ACAGAACG,-0.0169 ± 0.0023
17,CGCCTCGA,-0.0745 ± 0.097
18,CCCACATC,-0.1 ± 0.063
19,ATGGAGCC,-0.159 ± 0.086
20,ATGATAAA,0.181 ± 0.084
21,ATAGCGGC,-0.135 ± 0.21
22,GCATGGTA,0.185 ± 0.032
23,ACCATATC,0.0455 ± 0.019
24,GTGTATTA,0.247 ± 0.035

row,Sequence,PBM 8-mer E-score
1,ACCTATCT,0.211 ± 0.065
2,ATGAATGG,0.311 ± 0.023
3,CAAGCACC,-0.0769 ± 0.043
4,AATTTAGC,0.121 ± 0.065
5,GCCAACGA,-0.0918 ± 0.043
6,CATGCATA,0.242 ± 0.064
7,AATGCACG,0.245 ± 0.045
8,CATGTTGA,0.256 ± 0.1
9,AACATAGT,0.0321 ± 0.091
10,CCAGGTAG,-0.0484 ± 0.088
11,ATAACCAC,0.288 ± 0.07
12,ATTAATAG,0.263 ± 0.1
13,AAGCGGCC,-0.276 ± 0.054
14,CATGCTCC,0.18 ± 0.012
15,CTATGACA,0.0275 ± 0.077
16,CCCATTAA,0.0514 ± 0.069
17,GAGTGGGA,-0.0159 ± 0.0035
18,AGCACTCC,0.0118 ± 0.13
19,AATGTGAA,0.181 ± 0.089
20,ATATGGTC,0.164 ± 0.09
21,ATTATATC,0.247 ± 0.059
22,CCGACGCC,-0.139 ± 0.013
23,CCGACTCA,-0.185 ± 0.0089
24,AATCTGTC,0.0805 ± 0.0072

row,Sequence,PBM 8-mer E-score
1,ATGACAAT,0.264 ± 0.018
2,CCCGTGCG,0.00827 ± 0.054
3,GACCCCGC,-0.0133 ± 0.0045
4,GCGTGCCA,-0.0642 ± 0.045
5,AATGACAG,0.103 ± 0.13
6,AAGAGATC,-0.149 ± 0.086
7,ACCGCGTA,0.0537 ± 0.048
8,GTAATCAC,-0.0619 ± 0.076
9,ACTGATGC,-0.0431 ± 0.041
10,AATGCAAT,0.237 ± 0.029
11,CCGCTTAG,-0.158 ± 0.088
12,AGTCACAG,-0.117 ± 0.061
13,GACCAGCC,-0.205 ± 0.093
14,AAAAAACA,0.158 ± 0.071
15,TCACGTCA,-0.00158 ± 0.0094
16,CATGGAAG,0.251 ± 0.028
17,CGTATTCC,-0.096 ± 0.036
18,TATAATAA,0.2203 ± 0.00023
19,AAGTTAAG,-0.0928 ± 0.093
20,AATAACAT,0.181 ± 0.049
21,CACGTGTA,0.4825 ± 0.0012
22,GCGGCCTA,-0.209 ± 0.12
